Measured values published in PubChem BioAssay AID588676 (Johns Hopkins Ion Channel Center, 2011).
The whole screen tested about 310,000 compounds, of which about 3,900 (1.3%) were called active.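 Rule for the calls: active = calcium-response B-score plate-corrected more than 3 library SD below zero, starting fluorescence within 5 deviations, no agonist response on first addition; inactive = the rest.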 The sample as a whole holds a higher share of actives than the screen did.

Target: Mas-related G-protein coupled receptor member X1 (Homo sapiens) (UniProt Q96LB2)
Sequence (Q96LB2 whole entry, looked up): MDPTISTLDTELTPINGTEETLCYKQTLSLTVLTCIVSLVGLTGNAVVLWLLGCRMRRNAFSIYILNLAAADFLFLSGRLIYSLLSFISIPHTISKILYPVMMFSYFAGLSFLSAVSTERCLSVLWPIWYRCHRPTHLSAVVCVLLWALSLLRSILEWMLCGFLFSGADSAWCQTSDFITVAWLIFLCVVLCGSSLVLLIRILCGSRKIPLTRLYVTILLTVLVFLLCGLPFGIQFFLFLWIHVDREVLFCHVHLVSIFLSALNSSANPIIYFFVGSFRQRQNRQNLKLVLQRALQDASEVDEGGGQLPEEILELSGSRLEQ
Assay: antagonists of human MrgX1 receptor, primary screen, HEK293 cells, Fluo-4 calcium flux (AID 588676);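 for B-score: peak minus trough fluorescence over baseline after final BAM8-22 challenge near maximal dose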
Conditions: Fluo-4, BAM8-22 antagonism, at 10 µM; stronger effect = lower value

B-score, inactive:
CCCCc1nc2cc(C(=O)N3CCCCC3CCO)ccc2o1 (stereo not drawn), COc1ccc(N2CCN(C(=O)CN3C(=O)COc4ccccc43)CC2)cc1, Cc1c(C(=O)NCC(c2ccco2)N2CCCC2)oc2ccc(Cl)cc12 (stereo not drawn), Cc1ccccc1S(=O)(=O)N1[C@@H](c2cccc(Cl)c2)C(C(=O)O)=CC[C@H]1c1ccc(Cl)cc1, Nc1cccc(S(=O)(=O)Nc2ccc(SC(F)F)cc2)c1, O=C(N/N=C/c1ccc([N+](=O)[O-])o1)c1cccc(S(=O)(=O)N2CCOCC2)c1, CC(=O)OCCN(CCCn1c(-c2ccncc2)nc2ccccc21)c1nc(-c2ccc(C)cc2)cs1, COc1ccccc1OCCNc1cc(N2CCOCC2)ccc1[N+](=O)[O-], CN1CCN(Cc2c(C(=O)N3CCc4ccccc4C3)nc3ccc(Cl)cn23)CC1, O=C(CN1CCN(c2ccccn2)CC1)NCc1cccs1, Cc1ccc(Nc2cc(C)nc3c(C)ccc([N+](=O)[O-])c23)cc1, COc1ccccc1C(=O)NNC(=O)CCN1C(=O)/C(=C\c2ccccc2)SC1=S, O=c1c2cc(Br)ccc2nc(-c2cccc(Cl)c2)n1O, O=S(=O)(ON(c1ccccc1)S(=O)(=O)c1ccccc1)c1ccccc1, COc1ccccc1NC(=S)N1CCC(NC(=O)C23CC4CC(CC(C4)C2)C3)CC1, O=C(Cc1ccccc1)Nc1ccc(NC(=O)c2cccnc2)cc1, COc1ccc([N+](=O)[O-])cc1NC(=O)CCc1ccccc1, O=C(CNC(=O)C12CC3CC(CC(C3)C1)C2)OCC(=O)N1CCCCC1, Cc1ccc(N=C2NC(=O)/C(=C/C=C/c3ccco3)S2)cc1C, CCOC(=O)Nc1ccc2c(c1)N(C(=O)CCCl)c1ccccc1[S@]2=O, CC(C)Oc1ccc(C(CC(=O)N2CCOCC2)C(C)C)cc1 (stereo not drawn), CS(=O)(=O)Nc1ccccc1N=C(c1ccccc1)c1ccccc1, COc1ccc(-c2nn(C)c(=O)c3ccccc23)cc1CNC(=O)C1CCCCC1, CCCc1cc(=O)oc2c(C)c(OCC(=O)N3CCC(C(=O)O)CC3)ccc12, Nc1[nH][nH]c(=O)c1N=Nc1ccc2c(c1)OCO2, O=C(c1cc(-c2ccc(Cl)s2)nc2ccccc12)N1CCOCC1, COc1cccc(-n2c(Cc3cc(=O)[nH]c(=O)[nH]3)nnc2SCC(=O)Nc2ccccc2)c1, Cc1nc(N2CCN(c3ccccn3)CC2)c2c(C)c(C(=O)Nc3ccc(F)cc3)sc2n1, COc1ccc(-c2cc(C(=O)N(C)Cc3ccc(OC)c(OC)c3OC)c3ccccc3n2)cc1OC, Cc1cc(C)cc(N(CC(=O)NC2CCCC2)C(=O)CCC(=O)Nc2nccs2)c1, O=C(COc1ccc(-n2cnnn2)cc1)Nc1ccccc1Cl, C#CCOCCOCCOCCNc1nc(N2CCN(C(=O)CCCCCCCCCCNC(=O)[C@H]([C@@H](C)CC)n3cc(CCCCN=C(N)N)nn3)CC2)nc(N2CCN(C(=O)CCCCCCCCCCNC(=O)[C@H](CO)n3cc(CCCSC)nn3)CC2)n1, O=C1CC(c2c(F)cccc2Cl)C(n2cncn2)C(O)=C1C1NCCc2ccccc21 (stereo not drawn), COCCN(Cc1cc2cc3c(cc2nc1Cl)OCO3)C(=O)c1cccc(C)c1, CNC(=S)N/N=C/c1ccc(OCc2ccccc2)c(Br)c1, Cc1ccc(N(C(=O)Cc2cccs2)C2C=CS(=O)(=O)C2)cc1Cl (stereo not drawn), O=C(Nc1nnc(-c2ccccc2F)s1)c1ccccc1F, Clc1ccc(CSc2nnc3c(n2)[nH]c2ccccc23)cc1, Cc1ccc(S(=O)(=O)N(C)c2nc3ccccc3n3c(C(C)C)nnc23)cc1, CCOC(=O)CSc1nc(C)c(Oc2ccc(Cl)cc2Cl)c(=O)[nH]1, O=C(NCC1CCCO1)c1ccccc1-c1nc(-c2ccccc2Cl)no1 (stereo not drawn), CC(C)NC(=O)NNc1c(Cl)cncc1Cl, O=C(CN(C(=O)c1csnn1)c1cccc(F)c1)NCc1ccc(F)cc1, COc1ccccc1CNC(=O)C1CCCN(S(=O)(=O)c2cccc3cccnc23)C1 (stereo not drawn), CC(=O)c1cc(-c2ccccc2)n(CCC(=O)NC2CCCCCC2)c1C, CCOCCCNC(=O)C1(O)c2cc(Br)ccc2NC(=O)N1c1ccc(C)c(C)c1 (stereo not drawn), CO/N=C(/CS(=O)(=O)c1ccc(Br)cc1)c1ccc(OC)cc1, Cc1ccccc1NC(=O)Cn1cc(C(=O)C2CC2)c2ccccc21, Cc1ccc(-c2cn(S(=O)(=O)c3cccc([N+](=O)[O-])c3)nc2N)cc1, COCCOC(=O)C1=C(C)NC(=O)NC1c1cc2c(cc1Br)OCO2 (stereo not drawn), O=C(CSc1nnnn1-c1ccccc1)NCc1ccco1, CNC(=S)N1CCN(c2ccccn2)CC1

B-score, active:
O=C(CN1CCN(c2ccc(Cl)cc2)CC1)N1CCCC1 -6.44, Cc1cc(C)cc(NC(=S)NCCc2c[nH]c3ccccc23)c1 -5.78, CCC(C)c1ccccc1N1CC(C(=O)N2CCN(S(=O)(=O)c3ccc(F)cc3)CC2)CC1=O (stereo not drawn) -7.31, Cc1ccc(-c2nn(C(C)(C)C)c3ncnc(N)c23)cc1 -4.54, COc1ccc(CCNc2cc(N3CCN(C(=O)c4ccccc4OC)CC3)ccc2[N+](=O)[O-])cc1OC -5.34, O=C(Nc1ccc(Br)cc1F)C1CC(=O)N(C2CCCCC2)C1 (stereo not drawn) -6.01, COc1cccc2sc(N(CCCN(C)C)C(=O)C(c3ccccc3)c3ccccc3)nc12 -7.14, O=[N+]([O-])c1cc(S(=O)(=O)CCCN2CCOCC2)ccc1F -6.04, N#CC1=C(N)Oc2c(sc3ccccc23)C1c1ccco1 (stereo not drawn) -4.64, CCOC(=O)Cc1csc(SCc2cc(=O)oc3cc(O)ccc23)n1 -5.51, COc1cccc(-c2cc(C(=O)N/N=C/c3ccc(OC)c(COC(C)=O)c3)c3ccccc3n2)c1 -7.49
